According to PubChem BioAssay (EPA / NIEHS):
Records with an inconclusive call do not appear. Activity calls are given as the source filed them. Rule for the calls, unless noted: active = hit-call score of the fitted dose curve at least 0.9, where 1 is the maximum; inconclusive = response in the unintended direction; inactive = score below 0.9.

Assays:
[1] = biological target: Glucocorticoid receptor (Homo sapiens) (UniProt P04150); assay: ATG_GR_TRANS: Attagene TRANS-FACTORIAL HepG2 Assay for human Glucocorticoid Receptor (GR) (AID 2282978); conditions: HepG2 Attagene TRANS GR reporter, mRNA transcription;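 note: activators score as hits since higher reporter transcript over DMSO is fitted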
Outline: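 Exogenous NR-GAL4 fusion activity was assessed through induced GAL4-UAS reporter transcripts in transfected human HepG2 cells, quantified after 24 h by RT-PCR and fluorescent capillary electrophoresis with DMSO as baseline.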

[2] = ATG_M_06_TRANS: Attagene TRANS-FACTORIAL HepG2 Assay for M06 Transcription Factor (Internal Marker) (AID 2282983); conditions: HepG2 Attagene TRANS M06 internal marker reporter;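 note: reporter transcript level by RT-PCR then capillary electrophoresis fluorescence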
Outline: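 Transfect HepG2 with MRTUs → dose compounds 24 h → isolate RNA, oligo(dT) RT → PCR with reporter primers → 6-FAM primer extension → HpaI digest → CE fragment analysis. Positive direction vs DMSO.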

[3] = ATG_M_32_TRANS: Attagene TRANS-FACTORIAL HepG2 Assay for M32 Transcription Factor (Internal Marker) (AID 2282984); conditions: HepG2 Attagene TRANS M32 internal marker reporter;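 note: transcript level of a background control reporter unit measured by RT-PCR and capillary electrophoresis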
Outline: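 Using transiently transfected HepG2 cells exposed to test chemicals for 24 h, reporter transcripts are converted to labelled cDNA fragments and quantified by capillary electrophoresis. DMSO defines the activity baseline.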

[4] = biological target: Nuclear receptor subfamily 4 group A member 2 (Homo sapiens) (UniProt P43354); assay: ATG_NURR1_TRANS: Attagene TRANS-FACTORIAL HepG2 Assay for human Nuclear Receptor Related Protein 1 (NURR1) (AID 2282985); conditions: HepG2 Attagene TRANS reporter, mRNA readout
Outline: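 Cells: HepG2, transiently transfected. Exposure: 24 h. Detection: fluorescence of labelled RT-PCR products separated by capillary electrophoresis; upward fit versus DMSO.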

[5] = biological target: Transcriptional activator Myb (Homo sapiens) (UniProt P10242); assay: ATG_Myb_CIS: Attagene CIS-FACTORIAL HepG2 Assay for human Myeloblastosis (Myb) Proto-Oncogene Transcription Factor (AID 2282986; active = hit-call score of the fitted dose curve at least 0.9, where 1 is the maximum; inactive = score below 0.9); conditions: HepG2 Attagene CIS-FACTORIAL Myb reporter transcription; actives raise or lower the signal
Outline: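 In this HepG2 transient-transfection format, cis-regulated reporter mRNA is quantified 24 h post-dosing by RT-PCR with capillary electrophoresis, fitted bidirectionally to DMSO baseline.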

[6] = biological target: Nuclear respiratory factor 1 (Homo sapiens) (UniProt Q16656); assay: ATG_NRF1_CIS: Attagene CIS-FACTORIAL HepG2 Assay for human Nuclear Respiratory Factor 1 (NRF1) Orphan Gene (AID 2282987; active = hit-call score of the fitted dose curve at least 0.9, where 1 is the maximum; inactive = score below 0.9); conditions: HepG2 NRF1 cis-element reporter, Attagene multiplex; actives raise or lower the signal
Outline: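 Using DMSO as baseline, gain- or loss-of-signal was fitted for reporter mRNA levels in HepG2 cells transiently transfected with cis-regulated reporter units. Samples were taken 24 h after dosing and read by RT-PCR with capillary electrophoresis.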

[7] = biological target: Hepatocyte nuclear factor 4-alpha (Homo sapiens) (UniProt P41235); assay: ATG_HNF4a_TRANS: Attagene TRANS-FACTORIAL HepG2 Assay for human Hepatocyte Nuclear Factor 4 alpha (HNF4a) (AID 2282982); conditions: HepG2 HNF4a transactivation reporter, mRNA readout
Outline: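 Transfected HepG2 reporter cells are dosed for 24 h; reporter RNA is reverse-transcribed, amplified, fluorescently labelled and HpaI-digested before CE sizing. Positive-direction fit against DMSO.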

[8] = biological target: Bile acid receptor (Homo sapiens) (UniProt Q96RI1); assay: ATG_FXR_TRANS: Attagene TRANS-FACTORIAL HepG2 Assay for Farnesoid X Receptor (FXR) (AID 2282979); conditions: HepG2 Attagene TRANS FXR-GAL4 reporter transcription;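 note: hits raise reporter mRNA above DMSO so AC50 marks FXR activation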
Outline: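 Transient transfection of HepG2 with multiplexed GAL4-UAS reporter units; exogenous FXR-GAL4 chimera. Dose 24 h → TriZol RNA → oligo(dT) RT → PCR, 6-FAM primer extension, HpaI cut → CE. Gain vs DMSO.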

[9] = biological target: Oxysterols receptor LXR-alpha (Homo sapiens) (UniProt Q13133); assay: ATG_LXRa_TRANS: Attagene TRANS-FACTORIAL HepG2 Assay for human Liver X Receptor alpha (LXRa) (AID 2282980); conditions: HepG2 Attagene TRANS reporter, LXRa transactivation
Outline: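 Transfect HepG2 with GAL4-UAS multiplex reporter constructs (TRANS format, chimeric receptor-GAL4); treat 24 h; extract RNA, reverse-transcribe, PCR-amplify, FAM-label, HpaI-digest; resolve fragments by capillary electrophoresis. Upward response vs DMSO.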

[10] = biological target: Oxysterols receptor LXR-beta (Homo sapiens) (UniProt P55055); assay: ATG_LXRb_TRANS: Attagene TRANS-FACTORIAL HepG2 Assay for human Liver X Receptor beta (LXRb) (AID 2282981); conditions: HepG2 Attagene TRANS GAL4-LXRb reporter, mRNA
Outline: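 Cells: HepG2, transiently transfected with GAL4-UAS reporter units plus LXRb-Gal4 fusion. Treatment: 24 h. Detection: reporter mRNA by RT-PCR, 6-FAM labelling, HpaI digestion, capillary electrophoresis.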

Measured: AC50

Sequence of Nuclear receptor subfamily 4 group A member 2 (Homo sapiens) (P43354 whole entry, looked up): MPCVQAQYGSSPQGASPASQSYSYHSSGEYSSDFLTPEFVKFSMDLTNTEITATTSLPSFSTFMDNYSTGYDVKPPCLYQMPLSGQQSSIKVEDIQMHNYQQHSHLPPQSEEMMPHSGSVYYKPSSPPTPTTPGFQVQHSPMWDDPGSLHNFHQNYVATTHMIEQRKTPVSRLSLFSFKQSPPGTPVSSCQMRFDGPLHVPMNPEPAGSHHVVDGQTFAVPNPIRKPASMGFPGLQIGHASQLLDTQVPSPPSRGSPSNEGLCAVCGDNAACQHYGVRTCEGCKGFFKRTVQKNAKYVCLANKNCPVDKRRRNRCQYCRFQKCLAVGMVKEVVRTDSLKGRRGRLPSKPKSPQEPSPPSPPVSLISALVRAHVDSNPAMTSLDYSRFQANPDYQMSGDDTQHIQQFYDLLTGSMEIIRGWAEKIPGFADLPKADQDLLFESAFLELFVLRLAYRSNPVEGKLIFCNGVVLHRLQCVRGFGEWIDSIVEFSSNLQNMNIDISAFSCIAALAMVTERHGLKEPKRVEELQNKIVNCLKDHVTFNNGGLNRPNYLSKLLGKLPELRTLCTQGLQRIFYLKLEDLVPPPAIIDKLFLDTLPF
Sequence of Glucocorticoid receptor (Homo sapiens) (P04150 whole entry, looked up, the tested form may be a part): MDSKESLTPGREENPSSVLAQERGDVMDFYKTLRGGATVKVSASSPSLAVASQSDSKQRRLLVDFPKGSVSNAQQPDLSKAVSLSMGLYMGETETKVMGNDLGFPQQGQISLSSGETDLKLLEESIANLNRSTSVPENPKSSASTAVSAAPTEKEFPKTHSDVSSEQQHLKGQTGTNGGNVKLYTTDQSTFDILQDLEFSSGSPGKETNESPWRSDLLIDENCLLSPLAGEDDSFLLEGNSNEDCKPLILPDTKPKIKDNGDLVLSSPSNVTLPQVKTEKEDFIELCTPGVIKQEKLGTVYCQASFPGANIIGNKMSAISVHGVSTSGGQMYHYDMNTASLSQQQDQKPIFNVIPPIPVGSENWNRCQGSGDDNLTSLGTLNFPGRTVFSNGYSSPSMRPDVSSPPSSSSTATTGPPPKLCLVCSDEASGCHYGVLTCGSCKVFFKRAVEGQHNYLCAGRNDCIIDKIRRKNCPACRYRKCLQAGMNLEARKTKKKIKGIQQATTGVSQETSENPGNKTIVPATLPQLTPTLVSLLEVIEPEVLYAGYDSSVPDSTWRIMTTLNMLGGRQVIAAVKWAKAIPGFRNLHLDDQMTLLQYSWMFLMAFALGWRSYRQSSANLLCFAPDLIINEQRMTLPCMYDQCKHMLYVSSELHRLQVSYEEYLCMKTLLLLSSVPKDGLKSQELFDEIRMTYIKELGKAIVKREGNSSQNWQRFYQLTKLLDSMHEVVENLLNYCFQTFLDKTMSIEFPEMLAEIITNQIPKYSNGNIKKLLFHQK
Sequence of Oxysterols receptor LXR-beta (Homo sapiens) (P55055 whole entry, looked up, the tested form may be a part): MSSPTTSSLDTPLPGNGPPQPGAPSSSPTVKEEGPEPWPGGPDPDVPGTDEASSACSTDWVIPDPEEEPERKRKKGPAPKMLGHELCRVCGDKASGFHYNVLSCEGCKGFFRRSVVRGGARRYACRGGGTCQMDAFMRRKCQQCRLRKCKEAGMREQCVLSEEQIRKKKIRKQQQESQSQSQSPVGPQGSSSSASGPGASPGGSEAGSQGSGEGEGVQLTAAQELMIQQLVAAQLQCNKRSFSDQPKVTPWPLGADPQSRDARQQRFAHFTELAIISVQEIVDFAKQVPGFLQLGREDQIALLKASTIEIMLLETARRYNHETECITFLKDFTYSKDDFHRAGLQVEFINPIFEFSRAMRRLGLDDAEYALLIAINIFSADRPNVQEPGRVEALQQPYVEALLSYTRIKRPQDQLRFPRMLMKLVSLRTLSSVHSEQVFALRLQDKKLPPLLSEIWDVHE
Sequence of Oxysterols receptor LXR-alpha (Homo sapiens) (Q13133 whole entry, looked up, the tested form may be a part): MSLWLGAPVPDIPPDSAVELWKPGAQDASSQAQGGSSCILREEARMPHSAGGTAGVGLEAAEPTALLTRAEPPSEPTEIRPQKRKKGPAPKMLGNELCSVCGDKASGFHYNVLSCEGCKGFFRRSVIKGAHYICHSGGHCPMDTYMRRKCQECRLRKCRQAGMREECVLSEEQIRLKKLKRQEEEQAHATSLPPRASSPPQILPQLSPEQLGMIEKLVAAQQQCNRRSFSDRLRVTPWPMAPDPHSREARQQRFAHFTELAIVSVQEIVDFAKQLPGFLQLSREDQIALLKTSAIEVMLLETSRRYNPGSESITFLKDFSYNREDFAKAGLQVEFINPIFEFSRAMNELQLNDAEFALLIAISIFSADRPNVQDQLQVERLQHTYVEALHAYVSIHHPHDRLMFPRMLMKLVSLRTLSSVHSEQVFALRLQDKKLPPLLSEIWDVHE
Sequence of Bile acid receptor (Homo sapiens) (Q96RI1 whole entry, looked up, the tested form may be a part): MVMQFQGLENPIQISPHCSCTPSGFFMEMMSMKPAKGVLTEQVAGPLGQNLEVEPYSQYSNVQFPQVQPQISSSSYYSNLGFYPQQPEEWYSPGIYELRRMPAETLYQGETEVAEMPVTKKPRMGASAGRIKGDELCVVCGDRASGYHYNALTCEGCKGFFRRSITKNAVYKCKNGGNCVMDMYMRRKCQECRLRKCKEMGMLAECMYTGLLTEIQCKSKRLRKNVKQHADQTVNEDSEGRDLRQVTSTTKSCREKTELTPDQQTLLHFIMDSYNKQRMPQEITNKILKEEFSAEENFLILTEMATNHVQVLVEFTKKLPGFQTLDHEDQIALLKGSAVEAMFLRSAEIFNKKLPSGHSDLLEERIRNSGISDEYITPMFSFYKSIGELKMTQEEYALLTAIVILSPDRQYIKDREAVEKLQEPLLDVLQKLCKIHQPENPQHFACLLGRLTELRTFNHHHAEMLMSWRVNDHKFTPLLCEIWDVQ
Sequence of Transcriptional activator Myb (Homo sapiens) (P10242 whole entry, looked up): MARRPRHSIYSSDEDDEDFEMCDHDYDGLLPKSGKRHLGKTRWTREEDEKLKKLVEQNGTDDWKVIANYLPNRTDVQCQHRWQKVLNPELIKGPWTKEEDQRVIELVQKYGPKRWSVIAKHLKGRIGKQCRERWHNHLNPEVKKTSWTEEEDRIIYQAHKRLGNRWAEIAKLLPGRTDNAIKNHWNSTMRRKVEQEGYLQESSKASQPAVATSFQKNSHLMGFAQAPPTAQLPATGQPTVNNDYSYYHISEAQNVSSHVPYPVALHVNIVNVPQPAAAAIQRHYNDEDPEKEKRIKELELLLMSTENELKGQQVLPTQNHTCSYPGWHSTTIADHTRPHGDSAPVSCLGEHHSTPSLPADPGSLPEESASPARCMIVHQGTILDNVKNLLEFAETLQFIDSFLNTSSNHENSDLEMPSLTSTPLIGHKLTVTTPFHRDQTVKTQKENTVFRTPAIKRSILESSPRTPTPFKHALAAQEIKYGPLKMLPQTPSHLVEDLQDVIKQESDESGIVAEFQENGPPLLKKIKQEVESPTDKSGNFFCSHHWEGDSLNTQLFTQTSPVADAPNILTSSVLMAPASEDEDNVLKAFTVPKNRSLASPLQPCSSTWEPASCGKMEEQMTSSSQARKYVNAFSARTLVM
Sequence of Nuclear respiratory factor 1 (Homo sapiens) (Q16656 whole entry, looked up): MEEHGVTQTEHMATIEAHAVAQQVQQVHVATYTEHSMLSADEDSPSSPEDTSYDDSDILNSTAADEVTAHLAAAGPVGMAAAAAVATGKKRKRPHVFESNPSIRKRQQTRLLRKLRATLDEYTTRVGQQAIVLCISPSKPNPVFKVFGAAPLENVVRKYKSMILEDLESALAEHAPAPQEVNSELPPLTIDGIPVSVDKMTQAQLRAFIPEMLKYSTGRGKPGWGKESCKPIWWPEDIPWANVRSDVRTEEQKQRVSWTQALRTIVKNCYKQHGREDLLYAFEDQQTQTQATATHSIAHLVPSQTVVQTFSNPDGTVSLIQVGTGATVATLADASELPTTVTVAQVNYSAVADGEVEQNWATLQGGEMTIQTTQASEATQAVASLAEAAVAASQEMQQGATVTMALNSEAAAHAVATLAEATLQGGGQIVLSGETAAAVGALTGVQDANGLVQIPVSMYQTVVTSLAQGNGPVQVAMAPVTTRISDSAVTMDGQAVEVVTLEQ
Sequence of Hepatocyte nuclear factor 4-alpha (Homo sapiens) (P41235 whole entry, looked up): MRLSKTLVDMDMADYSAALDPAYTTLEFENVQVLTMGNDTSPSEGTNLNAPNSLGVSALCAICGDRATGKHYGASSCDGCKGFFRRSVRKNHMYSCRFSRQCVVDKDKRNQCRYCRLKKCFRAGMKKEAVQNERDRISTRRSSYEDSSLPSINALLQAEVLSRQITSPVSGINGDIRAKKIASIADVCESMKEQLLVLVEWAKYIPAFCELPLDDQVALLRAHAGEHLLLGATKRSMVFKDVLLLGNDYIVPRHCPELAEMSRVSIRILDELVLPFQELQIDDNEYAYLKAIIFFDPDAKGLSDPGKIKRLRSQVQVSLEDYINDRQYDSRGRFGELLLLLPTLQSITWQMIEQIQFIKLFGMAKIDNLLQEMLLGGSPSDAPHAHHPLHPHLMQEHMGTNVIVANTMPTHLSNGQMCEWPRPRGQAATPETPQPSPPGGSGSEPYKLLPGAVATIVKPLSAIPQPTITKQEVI

CCCCCCCCCCCSCC(=O)O
inactive: [1] | [2] | [3] | [5]
active: [4] 23 µM | [6] 77.7 µM

O=c1c2ccccc2oc2ccccc12
inactive: [1] | [7] | [5] | [6]

CCCCC(CC)COCC1CO1 (configuration not stated)
inactive: [1] | [7] | [2] | [3] | [5] | [6]

CCCCCCCCCCCCCCCC[N+](C)(C)CC
active: [7] 11 µM | [6] 9.68 µM
inactive: [8] | [9] | [10] | [2] | [3] | [4] | [5]

NC(=O)C1CO1 (configuration not stated)
inactive: [1] | [7] | [5] | [6]

CC(=O)CC(N)=O
inactive: [1] | [7] | [2] | [5] | [6]

CC(C)C(=O)C(C)C
inactive: [1] | [7] | [2] | [3] | [4] | [5] | [6]

OCCNCc1ccccc1
inactive: [1] | [2] | [3] | [5] | [6]

COCc1c(C(C)C)nc(C(C)C)c(/C=C/[C@@H](O)C[C@@H](O)CC(=O)O)c1-c1ccc(F)cc1
inactive: [1] | [7] | [2] | [4] | [5] | [6]

Cc1ccc(N)c([N+](=O)[O-])c1
inactive: [1] | [7] | [5] | [6]

CCCCCCCC/C=C\CCCCCCCC(=O)OCCO
inactive: [1] | [7] | [2] | [3] | [4] | [5] | [6]

CC(=O)Nc1ccc2c(c1)Cc1cc(NC(C)=O)ccc1-2
inactive: [1] | [7] | [2] | [4] | [6]

O=C1CCCCCCCCCCC(=O)OCCO1
inactive: [1] | [2] | [5]

CC1=Nc2ccc3ccccc3c2C1(C)C
inactive: [8] | [9] | [10] | [7] | [4] | [5] | [6]

c1ccc2c(c1)ccc1ncccc12
inactive: [1] | [7] | [2] | [4] | [5]

Nc1cccc(C(F)(F)F)c1
inactive: [8] | [9] | [10] | [2] | [3] | [4] | [6]

SCCc1cnccn1
inactive: [1] | [7] | [2] | [4] | [6]

CC(C)=CCCC(C)C=O (configuration not stated)
inactive: [8] | [9] | [10] | [7] | [3] | [4] | [5]

CO[Si](CCC1CCC2OC2C1)(OC)OC (configuration not stated)
inactive: [1] | [5]

COC(=O)c1cc(Cl)ccc1[N+](=O)[O-]
inactive: [1] | [2] | [3] | [5] | [6]

C=C1C2CCC(C2)C1(C)C (configuration not stated)
inactive: [1] | [4] | [5] | [6]

CCCCCC/C=C\CCCCCCCC(=O)O
inactive: [1] | [7] | [2] | [4] | [5] | [6]

O=C1CC2CC1C1CCCC21 (configuration not stated)
inactive: [1] | [3] | [5] | [6]

CCCCCc1ccc(Cl)cc1
inactive: [1] | [4] | [5] | [6]

O=S(=O)(O)c1cc(S(=O)(=O)O)c2ccc3c(S(=O)(=O)O)cc(S(=O)(=O)O)c4ccc1c2c43
inactive: [8] | [9] | [10] | [7] | [2] | [3] | [4] | [5] | [6]

CCCCCCCCC(=O)OCC
inactive: [1] | [7] | [3] | [4] | [5]

CC(=O)C=CC1C(C)=CCC(C)C1(C)C (configuration not stated)
inactive: [1] | [7] | [2] | [3] | [4] | [5] | [6]

O=c1[nH]c(=O)c2[nH]c(=O)[nH]c2[nH]1
inactive: [1] | [2] | [4] | [5] | [6]

C=C(C)C(=O)OCCOc1ccccc1
inactive: [1] | [7] | [2] | [4] | [5] | [6]

Cc1ccc(C(C)c2ccc(C)c(C)c2)cc1C
active: [5] 125 µM
inactive: [1] | [4] | [6]

OC1CCCCCCCCCCC1
inactive: [1] | [2] | [5] | [6]

c1cc(N(CC2CO2)CC2CO2)ccc1OCC1CO1 (configuration not stated)
inactive: [8] | [9] | [10] | [7] | [2] | [6]

C=C1[C@H]2CC[C@@H]3[C@H]2C(C)(C)CCC[C@]13C
inactive: [1] | [7] | [2] | [4] | [5] | [6]

CCCCC(CC)COC(=O)c1ccccc1 (configuration not stated)
inactive: [1] | [3] | [4] | [5] | [6]

O=Nc1ccc(O)cc1
inactive: [1] | [7] | [2] | [4] | [5] | [6]

CC(=O)OCC(C)OC(C)=O (configuration not stated)
inactive: [8] | [9] | [10] | [7] | [2] | [3] | [5] | [6]

CCC(CC)C(=O)O
inactive: [1] | [7] | [5] | [6]

O=[N+]([O-])c1ccc(CO)cc1
inactive: [1] | [2] | [3] | [4] | [5] | [6]

c1cc(C(c2ccc(OCC3CO3)cc2)C(c2ccc(OCC3CO3)cc2)c2ccc(OCC3CO3)cc2)ccc1OCC1CO1 (configuration not stated)
inactive: [1] | [2] | [3] | [5] | [6]

OCCCS
inactive: [1] | [7] | [3] | [4] | [5] | [6]

O=C1C=CC(=O)O1
inactive: [8] | [9] | [7] | [2] | [5] | [6]

CC(C)=CCC/C(C)=C\C#N
inactive: [9] | [10] | [7] | [2] | [3] | [4] | [5] | [6]

CCOC(=O)NNc1nncc2ccccc12
inactive: [8] | [7] | [2] | [3] | [5] | [6]

COc1ccc(C(Cl)=C(c2ccc(OC)cc2)c2ccc(OC)cc2)cc1
inactive: [9] | [10] | [7] | [2] | [3] | [4] | [5] | [6]

CCCCC(CC)CCC(CC(C)C)OS(=O)(=O)O (configuration not stated)
inactive: [8] | [10] | [2] | [3] | [4] | [5] | [6]

CCCCCC(C)O (configuration not stated)
inactive: [9] | [10] | [7] | [2] | [5] | [6]

COC(=O)c1ccccc1OC
inactive: [8] | [2] | [4] | [5] | [6]

Cc1ccc2c(c1)C(=O)c1ccccc1C2=O
inactive: [9] | [10] | [7] | [2] | [4] | [5] | [6]

O=C(Cl)c1cc(C(=O)Cl)cc(C(=O)Cl)c1
inactive: [8] | [2] | [5] | [6]

CCc1ccc2c(c1)C(=O)c1ccccc1C2=O
inactive: [9] | [10] | [2] | [4] | [5] | [6]

O=C(Nc1ccccc1SSc1ccccc1NC(=O)c1ccccc1)c1ccccc1
inactive: [9] | [10] | [7] | [3] | [4] | [5]

Cc1cc(C)c(C)c(O)c1
inactive: [9] | [10] | [2] | [3] | [4] | [5]

CCCCCCCCCCCCCCCC[n+]1ccccc1
inactive: [9] | [10] | [2] | [3] | [5]
active: [7] 19.8 µM | [6] 14.7 µM

CC1=CC[C@H](C(C)C)C=C1
inactive: [9] | [10] | [7] | [4] | [5] | [6]

C1=CCCC1
inactive: [8] | [2] | [3] | [5] | [6]

CC(C)(C)C(=O)C=Cc1ccc(Cl)cc1
active: [9] 26.1 µM
inactive: [8] | [10] | [3] | [4] | [5] | [6]

Cc1ccccc1C
inactive: [9] | [10] | [7] | [2] | [3] | [4] | [5] | [6]
